Source: PubChem BioAssay
Shown are actives, neighbours in structure and some others; about 4.1% of the full set was active somewhere.
CHT PAM – allosteric activators of human choline transporter CHT; AID 488977; Q9GZV3; B-score at 10 µM; actives 0.49% (n = 310,000); CHT-expressing cells, membrane potential dye, choline EC20; hits give high values; LV-AA mutant CHT in HEK293 cells;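 active = initial fluorescence not abnormally high and integrated response B-score, plate-corrected, over 3 SD above library mean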
MEKK3 PB1 HTS – modulators (inhibitors or enhancers) of MEK5 binding to human MEKK3 PB1 domain; bead-based flow cytometry, Alexa488-MEK5 binding to MEKK3; actives lie on both sides; 0 = blocked by unlabeled MEK5, 100 = vehicle; binding response (% of control), % at 10 µM; actives 1.4% (n = 290,000);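 active = binding response more than 3 SD above or below the average of its plate-row segment, actives on both sides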;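 note: Alexa488 bead fluorescence after subtracting the streptavidin-only scavenger bead signal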
Target sequence (Q99759 whole entry, looked up, the tested form may be a part): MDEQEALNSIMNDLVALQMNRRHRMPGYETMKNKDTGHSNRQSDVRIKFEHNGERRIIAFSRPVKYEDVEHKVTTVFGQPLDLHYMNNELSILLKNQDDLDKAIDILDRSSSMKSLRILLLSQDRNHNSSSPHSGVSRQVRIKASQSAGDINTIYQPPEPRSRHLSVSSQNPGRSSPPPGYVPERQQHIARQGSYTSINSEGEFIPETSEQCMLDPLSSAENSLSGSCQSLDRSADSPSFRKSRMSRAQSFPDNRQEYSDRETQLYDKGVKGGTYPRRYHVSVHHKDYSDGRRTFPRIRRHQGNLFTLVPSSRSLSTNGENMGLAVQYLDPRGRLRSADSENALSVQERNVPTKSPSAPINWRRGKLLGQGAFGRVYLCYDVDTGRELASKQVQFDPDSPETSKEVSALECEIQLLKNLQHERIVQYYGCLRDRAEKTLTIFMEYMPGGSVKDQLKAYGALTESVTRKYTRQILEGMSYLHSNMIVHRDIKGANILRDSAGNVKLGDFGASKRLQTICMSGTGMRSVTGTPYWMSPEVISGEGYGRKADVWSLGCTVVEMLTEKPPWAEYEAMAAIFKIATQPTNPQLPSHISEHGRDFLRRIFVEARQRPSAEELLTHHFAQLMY
CHT block – inhibitors of human choline transporter CHT; Q9GZV3; CHT-expressing cells, membrane potential dye, choline response; hits give low values; B-score at 10 µM; actives 0.86% (n = 310,000);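 active = B-score over 3 SD under the library average, and starting fluorescence ratio not unusually high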;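 note: choline stimulus applied at its EC90 after an EC20 pre-addition; B-score computed on integrated fluorescence ratio after choline addition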
MEKK2 mut-MEK5 – signal of MEK5 binding to mutant human MEKK2 PB1 domain. bead flow cytometry, Alexa488-MEK5 binding to MEKK2 mutant. percent response, % at 10 µM. actives 0.35% (n = 290,000); in the data active = percent response above about 24%, passing the limit was not always enough
MEKK2 WT-MEK5 – raises or lowers MEK5 binding to wildtype human MEKK2 PB1 domain; binding response (% of control), % at 10 µM; bead flow cytometry, Alexa488-MEK5 binding to MEKK2 WT; actives lie on both sides; actives 1.1% (n = 290,000); Q9Y2U5; in the data active = binding response below about 67% or above about 130%
SUMO Mot1 rescue – inhibitors of SUMOylation pathway: yeast Mot1-301 growth rescue; AID 2716; growth rescue, % at 18.8 µM; actives 1% (n = 320,000); S. cerevisiae Mot1-301 growth rescue, ATP luminescence, 38.5C; percent above DMSO median, 100 means doubled;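 active = every valid replicate shows activation above 250% relative to neutral control wells; inactive = the rest, any valid replicate at or below 250%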;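 note: OY570 slx delta 5 strain wells were the positive control but not used for scaling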
CHT inh conf – human CHT inhibition, confirmatory screen. CHT-expressing cells, choline membrane potential dye; LV-to-AA substituted CHT, HEK293 cells. CHT activity remaining % of control (hits give low values), % at 10 µM. shares compounds with CHT block. AID 493221. actives 70% (n = 2,400);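 active = choline transporter activity left, mean of duplicates at 10 µM, below buffer-only control mean minus 3 SD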;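 note: depolarization triggered by choline at its EC90 following an EC20 pre-addition; 0% = hemicholinium-3 full block and 100% = buffer-only control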
HEK293 CHT ctr – activity in parental HEK293 cells lacking CHT; AID 493222; shares compounds with CHT block; actives 4% (n = 2,400); membrane potential dye, choline response; active = decrease or increase beyond buffer ±3SD; membrane potential ratio readout (active if shifted either direction beyond buffer ±3SD; no single direction) at 10 µM;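 note: parental cells lack the transporter so any hit is non-specific; ratio is peak minus trough fluorescence over baseline after EC90 choline challenge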
Active calls of the source: *; i = inactive; / = not tested or not shown.

SMILES	CHT PAM	MEKK3 PB1 HTS	CHT block	MEKK2 mut-MEK5	MEKK2 WT-MEK5	SUMO Mot1 rescue	CHT inh conf	HEK293 CHT ctr
Cc1cc(C)cc(CC(Cc2nc3ccccc3[nH]2)c2nc3ccccc3[nH]2)c1 (configuration not stated)	i	97.0	-8.66*	-5.0	98.0	75.8	54.1%*	i
Cc1cc(C)c(NC(=O)CCCCCNC2CCCCC2)c(C)c1	i	103.0	-5.23*	4.0	103.0	26.4	7.1%*	i
O=C(Cc1c(F)cccc1Cl)Nc1nccs1	i	106.0	i	4.0	110.0	-5.4	/	/
COc1cc(NC(=O)c2ccc(=O)[nH]n2)cc(OC)c1OC	i	104.0	i	1.0	105.0	0.9	/	/
C(#Cc1ccccc1)C[N+]1(CC#Cc2ccccc2)CCCC1	i	97.0	i	-1.0	96.0	5.9	/	/
CN(C)CCN(C(=O)c1ccc2c(c1)OCCO2)c1nc2c(Cl)cccc2s1	i	110.0	i	15.0	123.0	-7.8	/	/
CCCc1cc(=O)oc2cc(OCC(=O)NC3CC(C)(C)NC(C)(C)C3)ccc12	i	102.0	i	6.0	102.0	13.8	/	/
COc1cc(/C=C2\SC(=O)NC2=O)ccc1OCC(=O)N1CCOCC1	/	/	/	/	/	-12.3	/	/
Cc1cccc(-c2ncc(CN3CCN(CCC(C)C)C(CCO)C3)cn2)c1 (configuration not stated)	i	96.0	-5.78*	-1.0	102.0	10.9	i	i
COc1cc(/C=C2/C(=O)c3cccc([N+](=O)[O-])c3C2=O)c(Br)cc1O	i	104.0	-7.2*	-1.0	102.0	-2.3	43.4%*	i
Nc1nc(SCC(=O)Nc2ccc3c(c2)OCO3)n[nH]1	i	104.0	-5.06*	0.0	97.0	-3.7	i	i
O=C(NCc1cccc(C(F)(F)F)c1)c1cc(Cl)ccc1Cl	i	124.0	-5.78*	0.0	100.0	3.9	i	i
COc1ccc(NC2CCCN(C(=O)CSc3ccncc3)C2)cc1 (configuration not stated)	i	99.0	i	1.0	100.0	0.4	/	/
O=C(Nc1ccccc1Cl)C1CCCN(c2ncnc3c2nc2n3CCCCC2)C1 (configuration not stated)	i	100.0	-5.19*	1.0	102.0	190.8	25.6%*	i
COC(=O)C1CCN(C(=O)[C@H](C)NC(=O)C2CC(=O)N(c3ccc(F)cc3)C2)CC1 (some centres not stated)	i	103.0	i	1.0	99.0	1.3	/	/
Cc1ccc(OCCC(=O)N(CC(=O)Nc2ccccc2C(F)(F)F)Cc2ccco2)cc1	i	/	i	/	/	-2.8	/	/
Cc1ccc(S(=O)(=O)Nc2ccc(-c3nnc(SCc4ccccc4Cl)o3)cc2)cc1	i	101.0	i	-2.0	97.0	10.6	/	/
CCCCCn1c(CCNC(=O)CCC)nc2ccccc21	i	112.0	-6.16*	14.0	116.0	-13.4	60.0%*	i
COc1ccc(OC)c(NC(=O)CCN2CCN(c3ccccc3F)CC2)c1	i	102.0	i	2.0	95.0	-14.3	/	/
O=C(Nc1ccccc1)c1nnn(Cc2ccccc2)c1NC(=O)C(F)(F)F	i	94.0	-5.03*	-1.0	94.0	41.8	32.4%*	i
CC(NC(=O)c1cccc(S(=O)(=O)N2CCN(C)CC2)c1)C1CC2CCC1C2 (configuration not stated)	i	107.0	-5.37*	0.0	105.0	-10.2	23.1%*	i
CSc1nc(NCC(C)C)c2c3c(sc2n1)CN(C)CC3	i	101.0	i	6.0	111.0	-34.8	/	/
O=C1CCC([N+](=O)[O-])C(c2ccc3c(c2)OCO3)N1 (configuration not stated)	i	92.0	-11.6*	-10.0	87.0	-5.3	i	i
Cc1cc(C(=O)N/N=C/c2ccc3c(c2)OCO3)c(C)o1	i	102.0	-7.09*	-12.0	90.0	-15.0	i	i
COc1ccc(CNC(=O)CC2C[C@H](C(=O)N3CCOCC3)[C@@]3(C)c4[nH]c5ccccc5c4CCN3C2=O)cc1OC (some centres not stated)	/	/	/	/	/	4.4	/	/
SMILES	CHT PAM	MEKK3 PB1 HTS	CHT block	MEKK2 mut-MEK5	MEKK2 WT-MEK5	SUMO Mot1 rescue	CHT inh conf	HEK293 CHT ctr
O=[N+]([O-])c1cc(C(F)(F)F)cc([N+](=O)[O-])c1N1CCCNCC1	i	100.0	-8.77*	1.0	100.0	212.6	16.3%*	i
CCCc1cc(-c2nc(N)ncc2-c2csc(C)n2)c(O)cc1OC	i	/	i	/	/	0.2	/	/
O=C(COC(=O)C1CC(=O)N(Cc2ccccc2)C1)Nc1ccc(Cl)cc1F (configuration not stated)	i	107.0	i	-4.0	105.0	-13.2	/	/
Cc1sc(N)nc1-c1ccc2c(c1)OCCO2	i	103.0	i	12.0	105.0	20.6	/	/
Cc1ccc(-n2c(=O)c3c4c(sc3n3c(=S)[nH]nc23)CCC4)cc1	i	94.0	i	-7.0	98.0	-9.5	/	/
Clc1ccc(CSc2ncnc3nc[nH]c23)cc1	i	106.0	-6.18*	-1.0	111.0	6.1	i	i
O=S(=O)(NCCN1CCOCC1)c1cccs1	i	99.0	-9.34*	-1.0	100.0	-12.9	i	i
CCOc1ccc2nc(Cl)c(CN(C(C)=O)C3CCCCC3)cc2c1	i	107.0	-5.55*	2.0	97.0	482.7	i	i
O=S(=O)(Nc1nc2ccccc2nc1Cl)c1cccc(C(F)(F)F)c1	i	99.0	-5.2*	4.0	99.0	-14.2	i	i
CC(C)(O)/C=C/C[C@](C)(O)C1CC[C@]2(C)C1[C@H](O[C@H]1O[C@@H](CO)[C@H](O)[C@@H](O)[C@@H]1O)CC1[C@@]3(C)CC[C@H](O)C(C)(C)C3[C@@H](O)C[C@]12C (some centres not stated)	/	/	/	/	/	-25.2	/	/
CC(=O)N1CC(C)Sc2ccc(S(=O)(=O)NCCc3ccccc3)cc21 (configuration not stated)	i	99.0	i	5.0	107.0	44.6	/	/
Oc1ccc(Cl)cc1CNCC1CCCCC1	i	/	i	/	/	24.8	/	/
Cc1nn(Cc2ccccc2)c(Cl)c1/C=C1\NC(=S)NC1=O	i	101.0	-7.71*	-6.0	96.0	23.8	i	i
Clc1cccc(Cl)c1CNC1CCCC1	i	100.0	-5.5*	-4.0	97.0	-11.1	11.0%*	-10.5*
CC(=O)N1c2ccc(S(=O)(=O)NCCC(=O)N3CCC(C)CC3)cc2CC1C (configuration not stated)	i	99.0	i	-1.0	100.0	-0.7	/	/
